Measurements reported in PubChem BioAssay (EPA / NIEHS).
Records with an inconclusive call do not appear. The source made the active and inactive calls. How the source made its calls, unless noted: active means hit-call score of the fitted dose curve at least 0.9, where 1 is the maximum; inactive means score below 0.9.

Columns and labels:
[1] = target: Paired box protein Pax-6 (Homo sapiens) (UniProt P26367); experiment: ATG_Pax6_CIS: Attagene CIS-FACTORIAL HepG2 Assay for human Paired Box 6 (PAX6) (AID 2282956); conditions: HepG2 CIS-FACTORIAL PAX6 reporter transcription, RNA readout; actives raise or lower the signal
Sequence of Paired box protein Pax-6 (Homo sapiens) (P26367 whole entry, looked up): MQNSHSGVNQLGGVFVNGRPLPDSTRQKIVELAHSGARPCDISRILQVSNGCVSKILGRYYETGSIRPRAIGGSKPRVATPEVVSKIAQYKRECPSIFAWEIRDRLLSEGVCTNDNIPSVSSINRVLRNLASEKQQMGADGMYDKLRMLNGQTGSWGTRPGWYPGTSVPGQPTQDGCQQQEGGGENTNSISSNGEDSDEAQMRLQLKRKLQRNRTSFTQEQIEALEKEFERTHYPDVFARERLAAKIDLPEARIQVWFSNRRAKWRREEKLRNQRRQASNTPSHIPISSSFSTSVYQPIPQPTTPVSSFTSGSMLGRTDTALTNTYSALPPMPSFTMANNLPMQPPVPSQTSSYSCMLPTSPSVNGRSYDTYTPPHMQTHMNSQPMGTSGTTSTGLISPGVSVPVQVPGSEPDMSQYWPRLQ
How it was run: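 Multiplexed cis-reporter HepG2 system; 24 h treatment; reporter mRNA read by RT-PCR/CE fluorescence; bidirectional fit vs DMSO.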

[2] = ATG_PXRE_CIS: Attagene CIS-FACTORIAL HepG2 Assay for human Pregnane X Receptor Element (PXRE) (AID 2282957); conditions: HepG2 Attagene CIS-FACTORIAL PXRE reporter, mRNA; actives raise or lower the signal
How it was run: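 Cis-element reporter mRNA in human hepatoma HepG2 cells is measured 24 h post-dosing by RT-PCR, primer-extension labeling and capillary electrophoresis; gain or loss of signal is fitted relative to DMSO.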

[3] = ATG_PPRE_CIS: Attagene CIS-FACTORIAL HepG2 Assay for human Peroxisome Proliferator-activated Response Element (PPRE) (AID 2282958); conditions: HepG2 PPRE cis-element reporter, Attagene transcription factor profiling; actives raise or lower the signal
How it was run: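 DMSO served as negative control and baseline for bidirectional curve fitting. Signal came from PPRE-regulated reporter mRNA in HepG2 cells, measured 24 h post-dosing by RT-PCR, 6-FAM primer extension and capillary electrophoresis.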

[4] = ATG_RORE_CIS: Attagene CIS-FACTORIAL HepG2 Assay for human RAR-related Orphan Receptor Element (RORE) (AID 2282959); conditions: HepG2 Attagene cis-factorial RORE reporter, mRNA; actives raise or lower the signal
How it was run: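 Transfect HepG2 with MRTUs; treat 24 h; extract RNA; RT with oligo(dT); PCR with reporter-specific primers; 6-FAM primer extension; HpaI digest 2 h at 37 C; capillary electrophoresis. Fit vs DMSO, bidirectional.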

[5] = ATG_Sox_CIS: Attagene CIS-FACTORIAL HepG2 Assay for human SRY-box transcription factor (SOX) (AID 2282960); conditions: HepG2 Attagene cis-factorial SOX reporter, mRNA; actives raise or lower the signal
How it was run: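 Fluorescence-labelled cDNA fragments from reporter transcripts, sized by CE, give the signal. Cells: HepG2, transiently transfected with cis-regulated reporter units. Exposure 24 h; DMSO negative control; bidirectional curve fitting.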

[6] = target: Transcription factor Sp1 (Homo sapiens) (UniProt P08047); experiment: ATG_Sp1_CIS: Attagene CIS-FACTORIAL HepG2 Assay for human Specificity Protein 1 (Sp1) (AID 2282961); conditions: HepG2 Sp1 cis-reporter transcription, actives raise or lower the signal
Sequence of Transcription factor Sp1 (Homo sapiens) (P08047 whole entry, looked up): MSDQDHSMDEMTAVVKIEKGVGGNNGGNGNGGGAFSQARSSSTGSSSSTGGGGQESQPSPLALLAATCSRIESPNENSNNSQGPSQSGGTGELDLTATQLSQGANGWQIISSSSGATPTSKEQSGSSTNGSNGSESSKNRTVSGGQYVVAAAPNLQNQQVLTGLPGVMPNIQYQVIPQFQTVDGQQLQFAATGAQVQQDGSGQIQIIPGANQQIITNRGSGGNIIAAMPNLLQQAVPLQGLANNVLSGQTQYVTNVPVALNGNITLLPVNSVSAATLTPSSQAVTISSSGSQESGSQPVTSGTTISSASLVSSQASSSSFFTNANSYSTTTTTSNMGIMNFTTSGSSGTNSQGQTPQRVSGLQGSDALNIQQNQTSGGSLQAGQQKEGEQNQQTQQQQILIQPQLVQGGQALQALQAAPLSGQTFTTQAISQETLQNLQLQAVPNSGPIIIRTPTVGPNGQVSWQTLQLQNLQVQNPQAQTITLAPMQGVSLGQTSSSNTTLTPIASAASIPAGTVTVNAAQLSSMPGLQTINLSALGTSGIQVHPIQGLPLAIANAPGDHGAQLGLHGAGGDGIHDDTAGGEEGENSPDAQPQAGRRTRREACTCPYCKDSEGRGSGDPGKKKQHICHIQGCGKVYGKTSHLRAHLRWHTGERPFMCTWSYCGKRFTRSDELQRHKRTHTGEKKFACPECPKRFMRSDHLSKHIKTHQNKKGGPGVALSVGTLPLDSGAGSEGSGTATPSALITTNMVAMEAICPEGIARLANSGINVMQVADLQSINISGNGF
How it was run: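 Chemicals are dosed onto HepG2 cells transfected with multiple cis-promoter reporter constructs, and after 24 h reporter RNA is reverse-transcribed, PCR-amplified and resolved by capillary electrophoresis for fluorescence quantitation; activity is scored up or down against DMSO.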

[7] = ATG_SREBP_CIS: Attagene CIS-FACTORIAL HepG2 Assay for human Sterol Regulatory Element Binding (SREBP) (AID 2282962); conditions: HepG2 Attagene cis-factorial SREBP reporter, mRNA; actives raise or lower the signal
How it was run: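 mRNA induction of transfected cis-promoter reporters in HepG2 cells, 24 h post-dose. Detection: RT-PCR with 6-FAM-labelled products, HpaI digest, capillary electrophoresis. DMSO served as negative control and baseline.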

[8] = target: Signal transducer and activator of transcription 3 (Homo sapiens) (UniProt P40763); experiment: ATG_STAT3_CIS: Attagene CIS-FACTORIAL HepG2 Assay for human Signal Transducer and Activator of Transcription 3 (STAT3) (AID 2282963); conditions: HepG2, Attagene cis-factorial STAT3 reporter transcription; actives raise or lower the signal
Sequence of Signal transducer and activator of transcription 3 (Homo sapiens) (P40763 whole entry, looked up): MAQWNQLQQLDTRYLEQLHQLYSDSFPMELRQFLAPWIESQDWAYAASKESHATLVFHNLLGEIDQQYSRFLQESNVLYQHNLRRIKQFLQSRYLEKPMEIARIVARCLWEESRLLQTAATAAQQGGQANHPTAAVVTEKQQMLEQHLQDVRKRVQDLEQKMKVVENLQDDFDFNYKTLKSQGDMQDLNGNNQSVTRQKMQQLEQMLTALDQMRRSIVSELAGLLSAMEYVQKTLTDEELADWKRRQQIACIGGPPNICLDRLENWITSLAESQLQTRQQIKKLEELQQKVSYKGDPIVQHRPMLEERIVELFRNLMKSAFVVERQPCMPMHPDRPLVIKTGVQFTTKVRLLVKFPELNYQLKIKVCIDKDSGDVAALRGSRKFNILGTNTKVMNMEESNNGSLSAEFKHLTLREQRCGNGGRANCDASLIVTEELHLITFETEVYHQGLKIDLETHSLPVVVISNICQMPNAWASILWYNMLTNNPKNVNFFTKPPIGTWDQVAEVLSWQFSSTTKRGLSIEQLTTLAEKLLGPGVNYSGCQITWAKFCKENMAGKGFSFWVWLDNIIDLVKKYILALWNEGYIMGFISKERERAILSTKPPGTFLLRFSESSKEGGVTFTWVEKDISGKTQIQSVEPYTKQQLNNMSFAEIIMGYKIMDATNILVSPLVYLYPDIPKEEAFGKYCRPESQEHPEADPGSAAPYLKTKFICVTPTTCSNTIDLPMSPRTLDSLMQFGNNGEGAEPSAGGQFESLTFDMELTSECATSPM
How it was run: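 Transcript-level reporter assay. HepG2 transient MRTU transfection, 24 h exposure, fluorescence detection after RT-PCR and CE; DMSO baseline.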

[9] = ATG_TA_CIS: Attagene CIS-FACTORIAL HepG2 Assay for human TA Basal Promoter (AID 2282964); conditions: HepG2 Attagene CIS-factorial TA basal promoter reporter; actives raise or lower the signal
How it was run: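 Steps: transfect HepG2 with MRTUs; dose 24 h; isolate RNA, DNase-treat, reverse-transcribe; PCR and FAM-label reporter cDNA; digest with HpaI 2h at 37 C; run capillary electrophoresis. Activity fitted both directions against DMSO.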

[10] = ATG_TCF_b_cat_CIS: Attagene CIS-FACTORIAL HepG2 Assay for human T-Cell-Factor with beta-catenin (TCF/b-cat) (AID 2282965); conditions: HepG2 TCF/beta-catenin cis-reporter transcription, actives raise or lower the signal
How it was run: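 In this cis-format system, transfected HepG2 cells report endogenous transcription factor activity. Readout after 24 h exposure is reporter transcript abundance from RT-PCR and capillary electrophoresis, analysed for gain or loss of signal versus DMSO.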

[11] = ATG_TAL_CIS: Attagene CIS-FACTORIAL HepG2 Assay for human TAL Basal Promoter (AID 2282966); conditions: HepG2 Attagene cis-factorial TAL promoter reporter; actives raise or lower the signal;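 further: background control endpoint measuring basal TAL promoter reporter mRNA not a specific factor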
How it was run: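 In this cell-based multiplex, HepG2 liver cells bearing cis-promoter reporter constructs are dosed for 24 hours. Total RNA is reverse-transcribed and amplified, labelled fragments are sized by capillary electrophoresis, and signal changes are fitted bidirectionally versus DMSO.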

[12] = ATG_TGFb_CIS: Attagene CIS-FACTORIAL HepG2 Assay for human Transforming Growth Factor (TGF) (AID 2282967); conditions: HepG2 Attagene CIS TGFb reporter, mRNA transcription; actives raise or lower the signal
How it was run: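 Cells were dosed for 24 hours, after which total RNA was reverse-transcribed and reporter sequences amplified, labeled and sized by capillary electrophoresis. Activity was fitted in both directions against DMSO.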

[13] = ATG_VDRE_CIS: Attagene CIS-FACTORIAL HepG2 Assay for human Vitamin D Receptor Element (VDRE) (AID 2282968); conditions: HepG2 VDRE cis-reporter transcription, actives raise or lower the signal
How it was run: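 RT-PCR/CE readout of reporter mRNA; HepG2, transient transfection, 24 h dosing; DMSO baseline; bidirectional analysis.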

[14] = target: Nuclear receptor subfamily 1 group I member 3 (Homo sapiens) (UniProt Q14994); experiment: ATG_CAR_TRANS: Attagene TRANS-FACTORIAL HepG2 Assay for human Constitutive Androstane Receptor (CAR) (AID 2282969; active means hit-call score of the fitted dose curve at least 0.9, where 1 is the maximum;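 further: activators raise reporter mRNA above DMSO so AC50 marks induction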); conditions: HepG2 Attagene TRANS-FACTORIAL CAR reporter
Sequence of Nuclear receptor subfamily 1 group I member 3 (Homo sapiens) (Q14994 whole entry, looked up, the tested form may be a part): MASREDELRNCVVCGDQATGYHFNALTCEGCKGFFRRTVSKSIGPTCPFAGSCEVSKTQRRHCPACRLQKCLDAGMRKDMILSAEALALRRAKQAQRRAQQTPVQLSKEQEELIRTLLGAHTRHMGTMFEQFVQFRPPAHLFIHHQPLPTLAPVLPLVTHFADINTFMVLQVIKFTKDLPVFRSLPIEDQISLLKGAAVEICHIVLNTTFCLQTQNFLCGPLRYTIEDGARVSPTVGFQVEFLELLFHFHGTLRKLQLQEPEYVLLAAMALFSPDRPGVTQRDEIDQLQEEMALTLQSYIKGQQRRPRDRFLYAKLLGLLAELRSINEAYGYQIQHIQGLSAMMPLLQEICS
How it was run: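 HepG2 cells transiently transfected with multiplexed GAL4-UAS reporter units expressing chimeric NR-Gal4 proteins; compound exposure 24 h. Reporter mRNA measured by RT-PCR, 6-FAM labelling, HpaI digestion and capillary electrophoresis; gain-of-signal fitted against DMSO baseline.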

[15] = target: X-box-binding protein 1 (Homo sapiens) (UniProt P17861); experiment: ATG_Xbp1_CIS: Attagene CIS-FACTORIAL HepG2 Assay for human X-box Binding Protein 1 (XBP1) (AID 2282972); conditions: HepG2 XBP1 cis-element reporter, Attagene multiplex; actives raise or lower the signal
Sequence of X-box-binding protein 1 (Homo sapiens) (P17861 whole entry, looked up, the tested form may be a part): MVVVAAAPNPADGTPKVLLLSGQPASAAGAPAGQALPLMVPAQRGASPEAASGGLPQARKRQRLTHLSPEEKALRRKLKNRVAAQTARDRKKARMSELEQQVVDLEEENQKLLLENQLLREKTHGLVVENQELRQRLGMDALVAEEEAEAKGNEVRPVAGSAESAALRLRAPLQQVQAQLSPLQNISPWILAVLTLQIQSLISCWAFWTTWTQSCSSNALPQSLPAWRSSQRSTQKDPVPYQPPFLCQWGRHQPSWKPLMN
How it was run: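 Fluorescence-labelled cDNA fragments from reporter transcripts, separated by capillary electrophoresis, give the signal. Source: HepG2 cells transfected with promoter-driven reporter units, harvested 24 h post-dose. DMSO served as reference for bidirectional curve fitting.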

[16] = ATG_M_19_TRANS: Attagene TRANS-FACTORIAL HepG2 Assay for M19 Transcription Factor (Internal Marker) (AID 2282974; active means hit-call score of the fitted dose curve at least 0.9, where 1 is the maximum); conditions: HepG2 Attagene TRANS-FACTORIAL M19 internal marker reporter
How it was run: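 Multiplexed TRANS format: HepG2 liver cells bearing transient GAL4-UAS reporter units, chemical treatment 24 h, reporter transcripts quantified by RT-PCR plus capillary electrophoresis. DMSO defines baseline.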

[17] = ATG_GAL4_TRANS: Attagene TRANS-FACTORIAL HepG2 Assay for GAL4 (Internal Marker) (AID 2282976; active means hit-call score of the fitted dose curve at least 0.9, where 1 is the maximum); conditions: HepG2 Attagene TRANS GAL4 internal marker reporter
How it was run: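 RT-PCR/capillary electrophoresis readout of reporter mRNA. HepG2, transient MRTU transfection (GAL4-UAS reporters), 24 h compound exposure. Background-control endpoint, positive direction vs DMSO baseline.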

[18] = target: Estrogen-related receptor gamma (Homo sapiens) (UniProt P62508); experiment: ATG_ERRg_TRANS: Attagene TRANS-FACTORIAL HepG2 Assay for human Estrogen-Related Receptor gamma (ERRg) (AID 2282977; active means hit-call score of the fitted dose curve at least 0.9, where 1 is the maximum;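 further: hits increase reporter signal over DMSO so potencies reflect activators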); conditions: HepG2 Attagene TRANS reporter, ERRg transactivation
Sequence of Estrogen-related receptor gamma (Homo sapiens) (P62508 whole entry, looked up, the tested form may be a part): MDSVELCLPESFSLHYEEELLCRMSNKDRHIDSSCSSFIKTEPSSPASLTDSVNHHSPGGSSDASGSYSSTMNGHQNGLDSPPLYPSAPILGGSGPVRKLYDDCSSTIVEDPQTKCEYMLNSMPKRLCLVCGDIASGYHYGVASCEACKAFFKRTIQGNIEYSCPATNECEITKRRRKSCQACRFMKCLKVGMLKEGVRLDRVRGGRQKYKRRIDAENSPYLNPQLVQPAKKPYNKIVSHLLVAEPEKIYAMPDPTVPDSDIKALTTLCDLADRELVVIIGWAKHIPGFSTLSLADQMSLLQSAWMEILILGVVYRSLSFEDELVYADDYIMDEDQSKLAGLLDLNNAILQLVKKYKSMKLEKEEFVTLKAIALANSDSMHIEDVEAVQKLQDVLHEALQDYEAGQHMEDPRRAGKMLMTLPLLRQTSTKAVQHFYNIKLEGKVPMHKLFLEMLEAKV
How it was run: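 Transfect HepG2 with multiple GAL4-UAS reporter transcription units; dose chemicals 24 h; isolate RNA, reverse-transcribe with oligo(dT), PCR-amplify, label with 6-FAM, digest with HpaI; size fragments by capillary electrophoresis. DMSO serves as negative control.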

[19] = target: Steroid hormone receptor ERR1 (Homo sapiens) (UniProt P11474); experiment: ATG_ERRa_TRANS: Attagene TRANS-FACTORIAL HepG2 Assay for human Estrogen-Related Receptor alpha (ERRa) (AID 2282971; active means hit-call score of the fitted dose curve at least 0.9, where 1 is the maximum); conditions: HepG2 Attagene TRANS reporter, ERRa transactivation
Sequence of Steroid hormone receptor ERR1 (Homo sapiens) (P11474 whole entry, looked up, the tested form may be a part): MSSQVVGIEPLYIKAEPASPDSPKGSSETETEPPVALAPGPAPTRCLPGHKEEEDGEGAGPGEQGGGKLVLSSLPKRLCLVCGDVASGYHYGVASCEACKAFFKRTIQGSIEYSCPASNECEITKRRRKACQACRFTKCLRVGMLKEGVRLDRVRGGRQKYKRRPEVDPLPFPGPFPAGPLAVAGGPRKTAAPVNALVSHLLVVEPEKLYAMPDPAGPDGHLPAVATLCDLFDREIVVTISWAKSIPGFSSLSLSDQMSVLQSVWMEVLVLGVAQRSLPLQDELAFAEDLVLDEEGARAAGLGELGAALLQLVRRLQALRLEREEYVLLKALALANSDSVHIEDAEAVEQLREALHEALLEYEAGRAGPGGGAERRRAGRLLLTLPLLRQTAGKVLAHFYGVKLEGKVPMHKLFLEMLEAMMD
How it was run: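 Transfected HepG2, 24 h dosing, ERRa-Gal4 chimera driving GAL4-UAS reporter. Readout: reporter mRNA via RT-PCR plus capillary electrophoresis (fluorescence). Positive direction vs DMSO control.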

Measured: AC50

CCCC[P+](CCCC)(CCCC)CCCC
not listed: [18] | [19]
inactive: all other assays above

CCC(=O)O[C@@H]1C[C@H]2CC[C@]1(C)C2(C)C
not listed: [18] | [19]
inactive: all other assays above

C=C[Si]1(C)O[Si](C)(C=C)O[Si](C)(C=C)O[Si](C)(C=C)O1 (configuration not stated)
active: [2] 2.51 µM
not listed: [17] | [18] | [19]
inactive: all other assays above

CN(C)CCOC(C)(c1ccccc1)c1ccccn1 (configuration not stated)
active: [2] 100 µM
not listed: [19]
inactive: all other assays above

CCCCCCOC(=O)C(C)C
not listed: [14] | [16] | [17]
inactive: all other assays above

O=C(O)CCCCCCCCC(=O)O
not listed: [16] | [18] | [19]
inactive: all other assays above

O=c1[nH]c(=O)c2cn[nH]c2[nH]1
not listed: [14]
inactive: all other assays above

CCNCCO
not listed: [14] | [16] | [17] | [18] | [19]
inactive: all other assays above
